Test results taken from PubChem BioAssay (NCATS).
Results filed as inconclusive are left out. The source made the active and inactive calls. Calls come from the whole dose curve; as a rule, active = well fitted cell-killing curve with a large enough effect; inconclusive = small, poorly fitted or top-dose-only effect, or effect the other way; inactive = flat fitted curve, though single readings scatter.

Legend:
Assay in all cases: Primary qHTS to identify gynecologic anti-cancer compounds using libraries of approved drugs and bioactive compounds (AID 1345084); note: nearly all actives have a fitted effect of over 55% in size
C33A = settings: Gynecologic cancer cell panel viability, ATPlite luminescence, 48 h; series mostly up to 57.5 µM
Method in brief: (§1)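 Measured: luminescence after ATPlite addition (15 min, RT). Exposure: 48 h, 37 C, 5% CO2.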

CAOV3 = settings: Gynecologic cancer cell panel viability, ATPlite luminescence, 48 h; series mostly up to 57.5 µM
Method in brief: as §1

CASKI = settings: Gynecologic cancer cell panel viability, ATPlite luminescence, 48 h; series mostly up to 57.5 µM
Method in brief: as §1

Es-2 = settings: Gynecologic cancer cell panel viability, ATPlite luminescence, 48 h; series mostly up to 57.5 µM
Method in brief: as §1

HeLa = settings: Gynecologic cancer cell panel viability, ATPlite luminescence, 48 h; series mostly up to 57.5 µM
Method in brief: as §1

Hek293T = settings: Gynecologic cancer cell panel viability, ATPlite luminescence, 48 h, control line for the selectivity index; series mostly up to 57.5 µM
Method in brief: as §1

JEG-3 = settings: Gynecologic cancer cell panel viability, ATPlite luminescence, 48 h; series mostly up to 57.5 µM
Method in brief: as §1

OV90 = settings: Gynecologic cancer cell panel viability, ATPlite luminescence, 48 h; series mostly up to 57.5 µM
Method in brief: as §1

PA-1 = settings: Gynecologic cancer cell panel viability, ATPlite luminescence, 48 h; series mostly up to 57.5 µM
Method in brief: as §1

SKOV3 = settings: Gynecologic cancer cell panel viability, ATPlite luminescence, 48 h; series mostly up to 57.5 µM
Method in brief: as §1

Tov-21-G = settings: Gynecologic cancer cell panel viability, ATPlite luminescence, 48 h; series mostly up to 57.5 µM
Method in brief: as §1

Tov112D = settings: Gynecologic cancer cell panel viability, ATPlite luminescence, 48 h; series mostly up to 57.5 µM
Method in brief: as §1

Measured: Potency

O=C(O[C@H]1[C@@H]2C[C@@H]3OC[C@](O)([C@@H]1Cl)[C@H]2C(O[C@@H]1O[C@H](CO)[C@@H](O)[C@H](O)[C@H]1O)O3)c1ccc(O)c(O)c1 (stereo partly specified)
inactive: all assays above

CN1CCc2nc(C(=O)N[C@@H]3C[C@@H](C(=O)N(C)C)CC[C@@H]3NC(=O)C(=O)Nc3ccc(Cl)cn3)sc2C1
inactive: all assays above

COc1ccc(/C=C\C(=O)O)c(O[C@@H]2O[C@H](CO)[C@@H](O)[C@H](O)[C@H]2O)c1
inactive: all assays above

CC(C)=CC/C=C(\C)[C@H]1CC[C@]2(C)[C@@H]1[C@H](O)C[C@@H]1[C@@]3(C)CC[C@H](O)C(C)(C)[C@@H]3[C@@H](O[C@@H]3O[C@H](CO)[C@@H](O)[C@H](O)[C@H]3O)C[C@]12C
inactive: all assays above

COc1ccc(-n2[nH]c(=O)c3[nH]c4cc(Cl)ccc4c(=O)c3c2=O)c(C)c1
inactive: all assays above

CC1=C2C(O)C(=O)OC(c3ccoc3)C2(C)CCC1O (stereo unspecified)
inactive: all assays above

CC(C)(C)NCCCNC(=O)c1cccc(Br)c1
inactive: all assays above

CC(=O)OC[C@@]12C(=O)C[C@@H](C)[C@]3(C[C@@H](c4ccoc4)O[C@H]3OC(C)=O)[C@H]1CCC[C@]21CO1
inactive: all assays above

CON(C)C(=O)[C@H](O)[C@H](Cc1ccccc1)NC(=O)c1cc2cc(Cl)ccc2[nH]1
inactive: all assays above

COc1cccc(C(=O)N2CCN(C(=O)COc3cccc(C)c3)CC2)c1OC
inactive: all assays above

C=CC[C@]12C[C@@H](OC)C(=O)C(OC)=C1O[C@@H](c1cc(OC)c3c(c1)OCO3)[C@@H]2C
inactive: all assays above

CC(C)(O)/C=C/C1=CC(=O)[C@@](C)(O)C[C@H]1O
inactive: all assays above

CC(C)=CCC[C@](C)(O[C@@H]1O[C@H](CO)[C@@H](O)[C@H](O)[C@H]1O)[C@H]1CC[C@]2(C)[C@@H]1[C@H](O)CC1[C@@]3(C)CC[C@H](O)C(C)(C)C3[C@@H](O[C@@H]3O[C@H](CO)[C@@H](O)[C@H](O)[C@H]3O)C[C@]12C (stereo partly specified)
inactive: all assays above
